The list is not random: actives were taken first. Their share in the collection is about 3.5%.
FBW7 act – activators of human E3 ligase FBW7; Q969H0; AlphaScreen FBW7–phospho-cyclin E peptide binding, activator screen; normalized activity (activation), % at 26.1 µM; actives 0.13% (n = 650,000); AID 1259310; in the data active = normalized activity above about 1.9%;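 also: purified mutant Fbw7 with reduced substrate affinity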
MITF inh – blocks human microphthalmia-associated transcription factor. O75030. AlphaScreen MITF homodimerization, bead proximity signal. inhibition, % at 2.6 µM. actives 0.91% (n = 650,000). AID 1259374; in the data active = inhibition above about 50%
GPR151 activ – human GPR151 activation | activation, % at 11.2 µM | actives 1% (n = 650,000) | AID 1508602 | PathHunter beta-arrestin GPR151 cells, luminescence | Q8TDV0; in the data active = activation above about 4.9%
TEAD-YAP inh – TEAD-YAP interaction inhibition; actives 1.4% (n = 640,000); HEK-TIYL cells, TEAD-Gal4/YAP UAS-luciferase luminescence; inhibition, % at 9.12 µM; in the data active = inhibition above about 32%
GPR151 confirm – confirmation of human GPR151 activators. GPR151 PathHunter beta-arrestin cells, luminescence, 90 min; % of EA-reagent control over plate median. activation, % at 11.2 µM. shares compounds with GPR151 activ. 6,700 tested, under 10 active;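 active = mean percent activation across replicates above the confirmation screen cutoff of 4.91%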
GPR119 ag – GPR119 activation, counter-screen for GPR151 activators; shares compounds with GPR151 activ; GPR119 PathHunter beta-arrestin cells, luminescence, 90 min; 0 = compound-well median, 100 = enzyme-acceptor control; activation, % at 11.2 µM; actives 0.3% (n = 6,700); AID 1508611;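 active = mean percent activation in the counterscreen above 29.09%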;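 also: counterscreen on off-target GPR119 to flag nonselective hits from the GPR151 activator screen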
Target sequence (Q8TDV5 whole entry, looked up): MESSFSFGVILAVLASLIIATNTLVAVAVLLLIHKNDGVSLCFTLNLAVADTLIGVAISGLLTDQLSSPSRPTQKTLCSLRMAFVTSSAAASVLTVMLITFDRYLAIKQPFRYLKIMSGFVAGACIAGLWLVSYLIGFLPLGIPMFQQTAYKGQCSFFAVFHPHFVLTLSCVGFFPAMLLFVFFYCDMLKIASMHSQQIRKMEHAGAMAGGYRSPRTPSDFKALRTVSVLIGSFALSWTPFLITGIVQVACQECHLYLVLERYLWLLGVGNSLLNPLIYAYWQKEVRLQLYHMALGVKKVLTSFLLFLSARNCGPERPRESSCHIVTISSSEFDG
A number is an active result; ! = not active in a repeat.

C=CCn1c(SCC(=O)Nc2sccc2C(N)=O)nnc1-c1ccccc1 was read as FBW7 act inactive, MITF inh inactive, GPR151 activ inactive and TEAD-YAP inh inactive.
Cc1ccc2nc(-c3ccccc3)cc(C(=O)NCc3ccccc3)c2c1 was read as FBW7 act inactive, MITF inh inactive, GPR151 activ inactive and TEAD-YAP inh inactive.
Screening Cc1nc2ccc(S(=O)(=O)NC(CC(C)C)C(=O)NC3CCCC3)cc2s1 (stereo unspecified) returned FBW7 act inactive, MITF inh inactive, GPR151 activ inactive and TEAD-YAP inh inactive.
For CC(=O)N/C(N)=N/c1nc2cc(C)ccc2o1 the results were FBW7 act inactive, MITF inh inactive, GPR151 activ 5.4!, TEAD-YAP inh inactive, GPR151 confirm inactive and GPR119 ag inactive.
For CCOC(=O)C(C)(N)Cc1ccc(O)c(O)c1 (stereo unspecified) the results were FBW7 act inactive, MITF inh inactive, GPR151 activ inactive and TEAD-YAP inh inactive.
For O=C(CSc1ccc(Br)cc1)Nc1ccc([N+](=O)[O-])cc1 the results were FBW7 act inactive, MITF inh inactive, GPR151 activ 6.4, TEAD-YAP inh inactive, GPR151 confirm inactive and GPR119 ag inactive.
Screening COc1cccc(NC(=O)CCc2c(C)nc3cc(-c4ccccc4OC)nn3c2C)c1 returned FBW7 act inactive, MITF inh inactive, GPR151 activ 8.2, TEAD-YAP inh inactive, GPR151 confirm inactive and GPR119 ag inactive.
`CC(=O)c1ccc(N2CCN(CC(=O)Nc3ccc(Oc4ccccc4)cc3)CC2)cc1` gave FBW7 act inactive, MITF inh inactive, GPR151 activ inactive and TEAD-YAP inh inactive.
O=C(NC(=S)NCc1cccnc1)c1cc2ccccc2o1 was read as FBW7 act inactive, MITF inh inactive, GPR151 activ inactive and TEAD-YAP inh inactive.
Screening O=C1CC(c2ccc(Cl)cc2)CC2=C1C(c1cc3c(cc1Br)OCO3)Nc1ccccc1N2 (stereo unspecified) returned FBW7 act inactive, MITF inh inactive, GPR151 activ 9.0, TEAD-YAP inh inactive, GPR151 confirm inactive and GPR119 ag inactive.
O=C(COc1ccccc1)N1CCN(c2ccc(Nc3ccccn3)nn2)CC1 was read as FBW7 act inactive, MITF inh inactive, GPR151 activ inactive and TEAD-YAP inh inactive.
Cc1ccc(C2C3=C(Nc4c2c(=O)[nH]c(=O)n4C)c2ccccc2C3=O)cc1 (stereo unspecified) was read as FBW7 act inactive, MITF inh inactive, GPR151 activ inactive and TEAD-YAP inh inactive.
Screening Cc1[nH]c2ccc(-c3nnc(SCC(=O)Nc4cccc([N+](=O)[O-])c4)n3Cc3ccccc3)cc2c1C returned FBW7 act inactive, MITF inh inactive, GPR151 activ inactive and TEAD-YAP inh inactive.
Screening CC1(C(=O)O)C2C=CC3(CN(c4ccccc4)C(=O)C31)O2 (stereo unspecified) returned FBW7 act inactive, MITF inh inactive, GPR151 activ 8.1, TEAD-YAP inh inactive, GPR151 confirm inactive and GPR119 ag inactive.
C[n+]1ccccc1/C=C/c1ccc([N+](=O)[O-])cc1 was read as FBW7 act inactive, MITF inh inactive, GPR151 activ 6.6, TEAD-YAP inh inactive, GPR151 confirm inactive and GPR119 ag inactive.
Screening Cc1sc2nc(SCC(=O)N3CCCCC3C)nc(N)c2c1C (stereo unspecified) returned FBW7 act inactive, MITF inh inactive, GPR151 activ 11.3, TEAD-YAP inh inactive, GPR151 confirm inactive and GPR119 ag inactive.
CC1(C)Cc2c(sc3ncnc(NNC(=O)c4ccccc4)c23)CO1 was read as FBW7 act inactive, MITF inh inactive, GPR151 activ 6.3, TEAD-YAP inh inactive, GPR151 confirm inactive and GPR119 ag inactive.
`Nc1nnc(SCC(=O)OCC(=O)Nc2ccc(Br)cc2F)s1` gave FBW7 act inactive, MITF inh inactive, GPR151 activ 6.2, TEAD-YAP inh inactive, GPR151 confirm inactive and GPR119 ag inactive.
CCc1ccccc1N(CC(=O)Nc1ccccc1Cl)S(C)(=O)=O was read as FBW7 act inactive, MITF inh inactive, GPR151 activ 14, TEAD-YAP inh inactive, GPR151 confirm inactive and GPR119 ag inactive.
Screening O=C(NCc1cccc(C(F)(F)F)c1)c1cnc(NC2CCC(O)CC2)s1 (stereo unspecified) returned FBW7 act inactive, MITF inh inactive, GPR151 activ 5.1, TEAD-YAP inh inactive, GPR151 confirm inactive and GPR119 ag inactive.
`CCc1ccc(NC2=C(Cl)C(=O)N(c3ccccc3OC)C2=O)cc1` gave FBW7 act inactive, MITF inh inactive, GPR151 activ inactive and TEAD-YAP inh inactive.
For O=C(NCc1nc2ccccc2[nH]1)c1ccnc(N2CCOCC2)c1 the results were FBW7 act inactive, MITF inh inactive, GPR151 activ inactive and TEAD-YAP inh inactive.
Screening COc1cc2[nH]c(=S)nc(Nc3ccncc3)c2cc1OC returned FBW7 act inactive, MITF inh inactive, GPR151 activ inactive and TEAD-YAP inh inactive.
Screening CCN(CC)CCN1C(=O)C(O)=C(C(=O)c2cc3ccccc3o2)C1c1ccc(C)o1 (stereo unspecified) returned FBW7 act inactive, MITF inh inactive, GPR151 activ 6.1, TEAD-YAP inh inactive, GPR151 confirm inactive and GPR119 ag inactive.
COc1ccc(OC)c(C(C)NC(=O)c2ccccc2Cl)c1 (stereo unspecified) was read as FBW7 act inactive, MITF inh inactive, GPR151 activ 15, TEAD-YAP inh inactive, GPR151 confirm inactive and GPR119 ag inactive.
`COc1cc2sc(=NC(=O)c3cccs3)n(C)c2cc1OC` gave FBW7 act inactive, MITF inh inactive, GPR151 activ inactive and TEAD-YAP inh inactive.
Screening CCCCNS(=O)(=O)c1ccc(NC(=O)CCCOc2ccccc2)cc1 returned FBW7 act inactive, MITF inh inactive, GPR151 activ inactive and TEAD-YAP inh inactive.
CCc1ccc(NC(=O)CSc2nc3ccccc3c(=O)n2CCc2ccc(OC)c(OC)c2)cc1 was read as FBW7 act inactive, MITF inh inactive, GPR151 activ inactive and TEAD-YAP inh inactive.
For CCOc1ccccc1Nc1nnc(SC(C)C(=O)N2CCC(C)CC2)s1 (stereo unspecified) the results were FBW7 act inactive, MITF inh inactive, GPR151 activ inactive and TEAD-YAP inh inactive.
Screening CCc1cc(N2CCN(C)CC2)n2nc3nc(C)cc(C)c3c2n1 returned FBW7 act inactive, MITF inh inactive, GPR151 activ 7.2, TEAD-YAP inh inactive, GPR151 confirm inactive and GPR119 ag inactive.
Screening COc1ccc(O)c(C2=Nc3ccccc3N=C(c3cccc(Br)c3)C2)c1 returned FBW7 act inactive, MITF inh inactive, GPR151 activ 5.5, TEAD-YAP inh inactive, GPR151 confirm inactive and GPR119 ag inactive.
O=c1c2cccc3c2c(nn1Cc1ccccc1Cl)-c1ccccc1-3 was read as FBW7 act inactive, MITF inh inactive, GPR151 activ inactive and TEAD-YAP inh inactive.
